Screening results (PubChem BioAssay)
Pf Dd2 inh = qHTS Primary assay for Inhibitors of Plasmodium falciparum Dd2 growth in vitro; P. falciparum Dd2 growth, SYBR Green, 72 h; actives 4.3% (n = 120,000); Potency, µM (highest dose often 28.9 µM), for the others: at the top dose activity, negative = inhibition, most hits filed as inhibitors; active = well fitted inhibition curve with a large enough effect;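 note: plate controls were DMSO vehicle for no effect and reference drug for full effect; nearly all actives have a fitted effect of over 65% in size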
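Readout: SYBR Green fluorescence, 485 nm excitation, 535 nm emission, after ~16 h lysis at 37C. Before that, Dd2-infected red cells (2.5% hematocrit) grew 72 h with compound, 29 uM top final concentration.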
Active calls of the source: *; i = inactive; [ ] = another dose, or the depositor's remark. The full list was thinned out, with hits kept by preference. Potency is the fitted concentration of half-maximal effect.

SMILES | Pf Dd2 inh
Cc1ccc(-n2c(-c3ccco3)nc3c(cnn3-c3ccc(C)cc3)c2=O)cc1 | 11µM*
COc1ccc(N2CCOC3CCN(Cc4cccc(Cl)c4)CC3C2=O)cc1 (stereo unspecified) | i
CCOc1cccc(CN2CC(c3nc(Cc4cccnc4)no3)C2)c1 | -24%
CCc1cccc(NC(=O)c2ccc3c(c2)N(CC)C2CCCCCN2C3=O)c1 (stereo unspecified) | 5.6µM*
O=C(C1CCC1)N1CCN(Cc2ccccc2)CC(O)C1 (stereo unspecified) | -5%
Cc1ccc(N2CCN(C(=O)C3CC(=O)N(c4n[nH]c5cccc(F)c45)C3)CC2)c(C)c1 (stereo unspecified) | i
Cc1oc(-c2ccc(Cl)cc2)nc1CN1C(=O)CN=C(c2ccccc2)c2ccccc21 | 4%
C[C@@H](NC(=O)Cc1ccccc1)c1onc(-c2ccc(Cl)cc2)c1C(=O)O | -8%[44.1 µM]
COc1ccc(C(=O)Nc2ccc(-c3noc([C@@H]4CCCN4Cc4ccc(Cl)cc4)n3)cn2)cc1 | 11µM*
Cc1cccc(Cn2nnc3c(=O)[nH]c(C4CCN(C(=O)c5ccccc5F)CC4)nc32)c1 | -18%
FC(F)Oc1ccccc1CN(CC1CCN(C2CCCC2)CC1)CC1CCCO1 (stereo unspecified) | 7.1µM*
CCc1ccc(NC(=O)N2CC=C(c3c[nH]c4ccccc34)CC2)cc1 | i
CC(=O)N(C)CCc1noc(C2CN(C(=O)c3c(C)noc3C)C2)n1 | 1%
COC(=O)c1sc(-c2ccccc2)cc1NC(=O)c1cccc(F)c1 | i[5.79 µM]
Cc1c(C(=O)NCc2ccc(F)cc2)sc2nc3n(c(=O)c12)CCC3 | 4%
COc1cccc(CNCCSc2nnnn2C)c1OCc1ccc(F)cc1 | -7%
COc1ccccc1CNC(=O)C1CCN(c2nnc(C)c3c(C)n(-c4ccccc4)nc23)CC1 | -4%
CC(C)Cn1c(CN2CCSCC2)cnc1S(=O)(=O)Cc1ccccc1 | -22%
COCCOc1cc(-c2noc([C@@H]3CCCN3Cc3ccncc3)n2)ccn1 | -6%[44.1 µM]
O=C(NC1CC1)[C@@H]1C[C@H](Oc2ccccc2)CN1C(=O)c1ccncc1 | -3%
Cc1ccc(C2Cn3nnc(C(=O)N4CCC(C(=O)Nc5ccc(F)c(Cl)c5)CC4)c3CO2)cc1 (stereo unspecified) | -15%
CCc1nc2c(c(-c3ccc(Cl)cc3)n1)CN(Cc1ccsc1)CC2 | 5µM*
CC(C)(C)CC(=O)N1CCC(N2CCCC(C(=O)NCc3ccccc3)C2)CC1 (stereo unspecified) | -29%
COc1ccc(-c2cn3c(n2)sc2cc(C(=O)NC4CCCCCC4)ccc23)cc1 | i
Cc1cnc(CC2CCCN(C(=O)N(C)C)C2)n1C(C)C (stereo unspecified) | -11%
SMILES | Pf Dd2 inh
COc1ccc(N2Cc3c(ncnc3N3CCN(C(C)=O)CC3)N(C)CC2=O)cc1 | 14%
COCC1CN(C(=O)COc2ccccc2)CC12CCNCC2 (stereo unspecified) | 19%
CN1C(=O)C2(CCN(C(=O)CCCS(N)(=O)=O)CC2)c2ccccc21 | 4%
O=C(c1cc2ccc3cccnc3c2[nH]1)N1CCN(c2cccc(Cl)c2)CC1 | i
CCOC(=O)N1CCc2c(sc(NCc3cccc(F)c3)c2C(=O)Nc2ccc(OC)cc2OC)C1 | 4µM*
Cc1ccc(-c2nnc(C3CN(C(=O)c4cnccn4)CC34CCOCC4)o2)cc1 (stereo unspecified) | -8%
CCOc1ccc(-n2c(/C=C/c3cccc(F)c3)nc3cc(OC)c(OC)cc3c2=O)cc1 | i
CCOC(=O)c1ccccc1NC(=O)N(C(C)C)C1CCN(C(C)=O)CC1 | -8%
COc1ccc(-c2onc(C)c2C)cc1S(=O)(=O)N1CCC(C)CC1 | 15%
COc1ccc(NC(=O)CSc2nc3c([nH]c4ccccc43)c(=O)n2C)cc1 | 41%
CCS(=O)(=O)N1CCC(Nc2cccnc2)C1 (stereo unspecified) | 17%[5.79 µM]
Cc1ccc(CN2C(=O)COC[C@H]2C(=O)NCc2ccco2)cc1 | 49%
NC(=O)c1cccc(CN2CCCC23Cc2ccccc2NC3=O)c1 (stereo unspecified) | -6%
O=C1CCN(C(=O)C2CCCCC2)CCCC(c2nc(-c3cccnc3)no2)CCN1 (stereo unspecified) | -13%
COc1cc(OC)cc(C(=O)N2CCC[C@H]2c2nc(-c3ccc(C)cc3)no2)c1 | 30%
CC(C)N1CC2CCC(C1)N2CC1CCCC1 | -38%[44.1 µM]
O=C(NC1CCCCC1)c1ccc2c(c1)sc1nc(-c3ccccc3)cn12 | i
CCSc1ncc(Cl)c(C(=O)Nc2cccc(Cl)c2)n1 | 24%
C#CCNC(=O)c1cc(-c2ccccc2OC)c2cccn2n1 | 21%
CCOC(=O)c1cnc2ccc(OC)cc2c1Nc1cccc(C(C)=O)c1 | -7%
O=C1Nc2ccc(-c3ccc4c(c3)OCO4)cc2C(=O)N2CCN(C(=O)c3cccs3)C[C@@H]12 | 13µM*
CCN1C(=O)Cc2ccccc2C1C(=O)N(C)Cc1ccco1 (stereo unspecified) | -13%
O=Cc1ccccc1-c1ccccc1F | 1%[44.1 µM]
COC(=O)c1ccccc1NC(=O)CSc1nc(-c2ccccc2)cc(C(F)(F)F)n1 | 2.8µM*
CN(C)c1ccc(CN2C[C@H](O)C[C@H]2c2nc(-c3cccnc3)no2)cc1 | -10%[44.1 µM]
SMILES | Pf Dd2 inh
COCCNC(=O)C[C@@H]1C[C@H]2O[C@H](CNCc3cnccc3C(F)(F)F)[C@@H](O)[C@H]2O1 | 2%[44.1 µM]
c1ccc(N2CCN(Cc3cccn3-c3nnc(N4CCN(C5CCCCC5)CC4)s3)CC2)cc1 | -1%
Cc1ccc(C(=O)N2CC[C@@H]3CN(S(C)(=O)=O)[C@@H]3C2)cc1C | 21%
O=C(Nc1cccc(F)c1)N1CCC(O)(c2csc(CN3CCc4ccccc4C3)n2)CC1 | -3%
CCCn1cc(S(=O)(=O)c2ccc(CC)cc2)c(=O)c2cc(F)c(N3CCN(C)CC3)cc21 | 7.1µM*
COc1ccc(C(=O)NC2CCN(C(=O)N3CC4CC(C3)[C@H]3CCCC(=O)N3C4)CC2)cn1 (stereo partly specified) | i
COc1ccc(CNC(=O)c2ccc3c(c2)N(Cc2ccccc2)CCS3)cc1 | -6%
COc1c(F)cc(CNCC2(O)CCCNC2)cc1F (stereo unspecified) | 0%
COc1cccc(CC(=O)NC2CCCN(c3cc(-c4ccc(F)cc4)[nH]n3)C2)c1 (stereo unspecified) | i
O=C(c1cc(F)cc(F)c1)N1CC(c2nc(CCc3ccccc3)no2)C1 | -14%
CN(C)C[C@@H]1CN(c2ccncn2)C[C@H]1NC(=O)Cc1c(F)cccc1Cl | -13%
CC(C)NC(=O)N1CCC(N2CC(OCC3CC3)C23CCCCC3)CC1 (stereo unspecified) | -18%
O=S(=O)(c1cccc(Cl)c1)c1nnn2c1nc(NCc1ccc3c(c1)OCO3)c1sccc12 | -11%
CCn1ncc(N2CCCC(CC(=O)NCc3ccccc3OC)C2)cc1=O (stereo unspecified) | -17%
COc1ccc(CN2C[C@H]3CN(Cc4ccc5c(c4)OCCO5)CCN3C2=O)cc1 | 11µM*
O=C(Cc1ccccc1)N1CCC(Cc2nc(-c3cccnc3)n[nH]2)C1 (stereo unspecified) | i
